# Bioassay records (PubChem BioAssay)
# A549 viability – counter-screen for Nrf2 inhibitors: cytotoxicity in A549 cells. A549 ARE-Fluc cells, CellTiter-Fluor viability, 18-24 h. Potency, µM (doses to about 46 µM), without a hit: at the highest dose activity change, negative = cytotoxicity, usual class: inhibitors. hit rate 0.16% among 390,000; also: potency is read from the fitted curve at half-maximal effect; % is scaled to controls: 0 for no effect and ±100 for the full control effect
#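 A549 ARE-Fluc cells in 5% FBS OPTI-MEM, 5000 cells/well, rested 2 h then exposed to compounds in concentration-response for 18-24 h at 37 °C. Viability by CellTiter-Fluor fluorescence (Ex 405/Em 525) after 30 min; luciferase luminescence (BugLite, 15 min, RT) read afterwards.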
# Apoferritin bind – binds horse apoferritin like a general anesthetic | apoferritin/1-aminoanthracene competitive binding, fluorescence | Potency, µM (highest dose often 77.5 µM), for the others: at the top dose activity change, negative = displacement, most hits filed as inhibitors | P02791 | hit rate 0.074% among 350,000; also: potency is read from the fitted curve at half-maximal effect; % is scaled to controls: 0 for no effect and ±100 for the full control effect; nearly all actives have a fitted effect of over 20% in size
#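 Read-out: endpoint 1-AMA fluorescence, excitation 380 nm and emission 535 nm, after compounds sit 10 min at room temperature with 10 uM horse-spleen apoferritin in 50% saturated 1-AMA/PBS. Values come from four-parameter Hill fits.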
# Nrf2 block – inhibitors of Nrf2 signaling. A549 ARE-Fluc reporter, luciferase luminescence, 18-24 h. Potency, µM (highest dose often 46 µM), inactives show top-dose activity change, negative = inhibition, most hits filed as inhibitors. hit rate 2.1% among 360,000. AID 504444; also: potency is read from the fitted curve at half-maximal effect; % is scaled to controls: 0 for no effect and ±100 for the full control effect; nearly all actives have a fitted effect of over 60% in size
#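 Reporter: ARE-Fluc in A549. Exposure: 18-24 h, 37 °C, 5% CO2, 5% FBS OPTI-MEM. Readouts: fluorescent cytotoxicity (CellTiter-Fluor), then luminescent Nrf2 signal after BugLite.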
# Giardia kill – Giardia lamblia killing; hit rate 0.15% among 340,000; activity change, % at 7.66 µM, hits read low; Giardia lamblia trophozoite viability; in the data active = activity change below about -80%; inconclusive = between about -30% and that limit;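 also: parasites exposed to compound for two days anaerobically before the ATP read; % is scaled to controls: 0 for no effect and ±100 for the full control effect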
#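 Trophozoite viability was measured as ATP-dependent luminescence, read 15-30 min after reagent addition. Before that, parasites at 100 cells/well were exposed to compounds for 48 h, anaerobically, at 37 deg C.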
# mIDH1 inhibitor – inhibitors of human mutant IDH1 R132H | O75874 | IDH1-R132H enzyme, NADPH consumption, diaphorase/resazurin fluorescence | Potency, µM (titrated, usually from 76.6 µM), without a hit: at the highest dose activity change, negative = inhibition, actives largely listed as inhibitors | hit rate 0.093% among 390,000; also: potency is read from the fitted curve at half-maximal effect; % is scaled to controls: 0 for no effect and ±100 for the full control effect; nearly all actives have a fitted effect of over 65% in size
# Target sequence (O75874 whole entry R132H, stated change not applied): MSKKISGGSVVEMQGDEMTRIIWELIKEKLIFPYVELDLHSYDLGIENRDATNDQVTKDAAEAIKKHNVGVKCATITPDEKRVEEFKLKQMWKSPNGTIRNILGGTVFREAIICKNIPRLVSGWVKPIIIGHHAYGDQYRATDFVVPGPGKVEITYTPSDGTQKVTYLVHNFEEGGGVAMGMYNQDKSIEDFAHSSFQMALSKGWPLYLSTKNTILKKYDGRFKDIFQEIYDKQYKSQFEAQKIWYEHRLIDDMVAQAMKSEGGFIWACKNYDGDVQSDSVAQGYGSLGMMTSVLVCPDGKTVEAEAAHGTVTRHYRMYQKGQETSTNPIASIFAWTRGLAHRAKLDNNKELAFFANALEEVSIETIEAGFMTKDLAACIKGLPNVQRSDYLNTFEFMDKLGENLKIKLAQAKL
#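 IDH1-R132H (0.5 ug/mL dispensed) in pH 7.5 Tris buffer was preincubated 30 min with compound, then given a substrate mix of 0.016 mM NADPH and 2 mM alpha-KG for 80 min at room temperature; remaining NADPH was read by diaphorase/resazurin fluorescence.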
# Nrf2 activator – activates Nrf2 signaling; AREc32 ARE-luciferase reporter (MCF7-derived line), luminescence, 24 h; Potency, µM (series often up to 46.1 µM), for inactives: at the highest dose activation, usual class: activators; AID 624171; hit rate 0.31% among 410,000; also: potency is read from the fitted curve at half-maximal effect; % of control where 0% means no effect; nearly all actives have a fitted effect of over 65% in size
#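 Luciferase luminescence (Steady-Glo, 30 min at room temperature) served as the read-out of ARE activation in AREc32 cells treated with compounds for 24 hr at 37 deg C.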
# An asterisk follows results filed as active; u = inconclusive; x = no result shown; [ ] = dose if it differs, or a comment. The list is not random: actives were taken first. Their share in the collection is about 2.3%. Unless noted, calls follow the shape of the dose curve; as a rule, active = well fitted curve in the direction sought with a large enough effect; inconclusive = small, poorly fitted or top-dose-only effect, or another doubt; inactive = no such curve, though single readings can be large; an effect the other way counts as inactive or inconclusive.
SMILES,A549 viability,Apoferritin bind,Nrf2 block,Giardia kill,mIDH1 inhibitor,Nrf2 activator
CC1OC(O[C@@H]2C(O)CC(O[C@@H]3C(O)C[C@@H](OC4CC[C@]5(C)[C@H](CC[C@H]6[C@@H]5CC[C@]5(C)C(C7=CC(=O)OC7)C(O)C[C@@]65O)C4)OC3C)OC2C)CC(O)C1O (some centres not stated),x,-3%,x,x,x,x
CCOC(=O)C1=C(CN2CCN(c3ccc(C)cc3C)CC2)NC(=O)NC1c1ccc(OC)cc1 (configuration not stated),-29%,u,15µM*,x,0%,-1%
N[C@H]1C[C@H]1c1ccccc1,x,2%[29.3 µM],x,x,x,x
CCOc1ccc(S(=O)(=O)N(CC(=O)NCCc2ccc(OC)c(OC)c2)c2ccccc2)cc1,-11%,-7%,u,x,-4%,0%
CNCCc1ccc(OC)c(OC)c1,11%,-6%,1%,-4,1%,0%
COC(=O)C1=C(c2ccc(F)cc2OCc2ccccc2)C[C@@H]2CC[C@H]1N2C(=O)NCc1ccccc1OC,-15%,x,u,-24,-1%[38.3 µM],6%
COc1ccc(Nc2nc(N)nc(CSc3nc4ccccc4s3)n2)cc1,-6%,-14%,21µM*,x,u,-3%
O=C(O)c1cccc2c1NC(c1cccc([N+](=O)[O-])c1)C1CC(Sc3ccccc3[N+](=O)[O-])C(Cl)C21 (configuration not stated),-18%,-17%,-9%,-7,29µM*,5%
CC(C)c1ccc(NC(=O)Cn2c(=O)oc3cc(S(=O)(=O)N4CCCC4)ccc32)cc1,-11%,-11%,21µM*,x,5%,-1%
COC(=O)C1=C(c2ccccc2OCc2ccccc2)C[C@@H]2CC[C@H]1N2C(=O)NCc1cccc(C(F)(F)F)c1,-16%,x,16µM*,4,2%,-1%
Cc1cccc(-n2c(/C=C/c3ccccc3O)nc3ccccc3c2=O)c1,1%,40%,10%,x,-12%,-4%
CC1O[C@@H](OC2CC(O)[C@@]3(CO)C4C(O)C[C@@]5(C)C(C6=CC(=O)OC6)CC[C@]5(O)C4CC[C@]3(O)C2)C(O)C(O)C1O (some centres not stated),x,-5%,x,x,x,x
O=C(Cc1ccc(S(=O)(=O)N2CCCC2)s1)N1CCN(c2ccc(F)cc2)CC1,-12%,-16%,18µM*,14,1%,-1%
O=P(Oc1ccccc1)(Oc1ccccc1)C(Nc1ccccc1)c1ccccc1 (configuration not stated),-16%,-8%,21µM*,-1,4%,0%
Cc1c(Cl)ccc2sc(N3CCN(C(=O)CCS(=O)(=O)c4ccc(F)cc4)CC3)nc12,-23%,62%,x,x,2%,0%
O=[N+]([O-])c1cccc2c([As](=O)(O)O)cccc12,8%,0%,16%,-94*,-6%,0%
CC1=C(O)C(=O)C=C2C1=CC=C1C2(C)CCC2(C)C3CC(C)(C(=O)O)CCC3(C)CCC12C (configuration not stated),u,x,18µM*,u,-27%,-3%
CC1CC(C)CC(C)C(O)C(C#N)=CC=CCC(C2CCCC2C(=O)O)OC(=O)CC(O)C(C)C1 (configuration not stated),2.3µM*,x,0.52µM*,u,7%,-1%
CNC(=O)c1cccn(Cc2ccc(C(F)(F)F)cc2)c1=O,9%,-2%,u,-2,9%,u
CCOc1ccc(CCNC(=O)c2cc3c(-c4ccc(OC)c(OC)c4)nn(C)c3s2)cc1OCC,-9%,7%,13µM*,x,15%,-1%
COC(=O)[C@@]12CCCCN1[C@H](c1ccc(-c3ccc(Cl)c(Cl)c3)c(OC)c1)[C@@H]1C(=O)N(C)C(=O)[C@@H]12,-14%,x,21µM*,-22,-1%,-1%
CN(C)C(=O)Nc1cccc(OC(=O)N(C)C)c1,-5%,20%,1%,34,-3%,0%
CCc1ccc(-n2nc(C)c3c(C(=O)NCCc4ccc(OC)c(OC)c4)cc(C)nc32)cc1,-13%,-9%,23µM*,x,0%,7%
CCCNC(=O)N1[C@H]2CC[C@@H]1C(C(=O)OC)=C(c1ccc(-c3ccccc3)c(F)c1)C2,0%,x,16µM*,8,9%,4%
